Experimental data from PubChem BioAssay (NCI).
Compounds without any hit were thinned out: in the full panel of roughly 83,000, 20% have a hit.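 Results are percent growth after 48 hours of single-concentration exposure. 100 means growth as in untreated cells, lower positive values show inhibition; negative values down to -100 show cell death.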 Calls of active or inactive are those of the source. The calls were made as follows: active = growth percent below 10; inactive = the rest.

Tested on: OVCAR-5 ovarian
Assay: NCI-60 one-dose screen, 48 h (100 = growth as untreated, 0 = no growth, -100 = all killed)
Conditions: 10 µM unless noted

SMILES | growth
CC(C)CCC[C@@H](C)[C@H]1CC[C@H]2[C@@H]3CC=C4C[C@@H](C(C(=O)O)C(=O)O)CC[C@]4(C)[C@H]3CC[C@]12C | 45.2% (inactive)
CCN1CCN(c2cc(C(=O)Nc3nc(-c4cc(OC)c(OC)c(OC)c4)cs3)cc(C(F)(F)F)c2)CC1 | 74.6% (inactive)
N#Cc1nn(-c2cc(=O)[nH]c3ccc(Cl)cc23)c(N)c1C#N | 105% (inactive)
CN(C)CCCn1c2c(c3ncccc3c1=O)C(=O)c1ccccc1-2 | 46.5% (inactive)
COc1cc(-c2nc3cc(Cl)c(Cl)cc3[nH]2)ccc1OCC(=O)N=Nc1c(O)[nH]c2ccc([N+](=O)[O-])cc12 | 105% (inactive)
C=CC(=O)NCc1ccc(Nc2nccc(-c3ccc(N4CCCC4)c(C#N)c3)n2)cc1 | 75.3% (inactive)
CSc1nnc(-c2cnn3c2NC(c2ccccc2)C3)n1-c1ccc(C(F)(F)F)cc1 (stereo not given) | 84.7% (inactive)
N=C(N)c1ccc(-c2ccc(-c3ccc(Cl)cc3)s2)nc1 | -28% (active)
O=C(OCc1ccc2c(Cl)cc(Cl)c(O)c2n1)n1cncn1 | 81.8% (inactive)
Cn1ccc2c3c(ccc21)CC3=O | 102% (inactive)
O=C1c2ccc3c4ccc5c6c(ccc(c7ccc(c2c37)C(=O)N1CCC[P+](c1ccccc1)(c1ccccc1)c1ccccc1)c64)C(=O)N(CCC[P+](c1ccccc1)(c1ccccc1)c1ccccc1)C5=O | 74.1% (inactive)
CCn1c(=S)[nH]c2c(=O)n(C)c(=O)n(C)c21 | 104% (inactive)
N#CC1=C(N)Oc2c(sc3c(F)cccc23)C1c1ccc(F)cc1 (stereo not given) | 61.5% (inactive)
C=C(C)[C@@H]1CC[C@]2(C(=O)N3CCN(C)CC3)CC[C@]3(C)[C@H](CC[C@@H]4[C@@]5(C)CC(=C/c6ccncc6)/C(=N/O)C(C)(C)[C@@H]5CC[C@]43C)[C@@H]12 | 86.7% (inactive)
Fc1ccc2[nH]cc(-c3nonc3-c3c[nH]c4ccc(Br)cc34)c2c1 | 36.8% (inactive)
O=C1c2c(c3c4ccc(Br)cc4oc3c3[nH]c4ccccc4c23)C(=O)N1O | 95.9% (inactive)
NC(=O)CCC(C(=O)O)N1C(=O)c2ccc(O)cc2C1=O (stereo not given) | 131% (inactive)
COc1ccc2nc(NC(=O)CSc3nnc4n3S(=O)(=O)c3ccccc3N4C)sc2c1 | 97.5% (inactive)
C=C(C)[C@@H]1CC[C@]2(C(=O)NCC#CCN3CCN(C)CC3)CC[C@]3(C)[C@H](CC[C@@H]4[C@@](C)(CCC#N)[C@H](C(=C)C)CC[C@]43C)[C@@H]12 | 64.5% (inactive)
Cc1nnc(-n2c(O)cc(=O)n(-c3ccccc3)c2=S)nc1/C=C/c1ccc(N(C)C)cc1 | 82.7% (inactive)

SMILES | growth
C/C(=N\NC(=O)c1ccccc1O)c1cccc(/C(C)=N/NC(=O)c2ccccc2O)n1 | 78.9% (inactive)
O=C1c2cc(Cl)ccc2S(=O)(=O)c2c(NCCCNCCO)nc3ccccc3c21 | -18% (active)
Cc1cc2c(O)c(-c3cc(Cl)ccc3Cl)c3sc(=O)oc3c2cc1C | 106% (inactive)
O=C(Nc1ccc(NC(=O)c2cc(=O)[nH]c3ccccc23)cc1)Nc1cccc(C(F)(F)F)c1 | 84.3% (inactive)
c1ccc(C2=NN[C@H](c3cn(-c4ccccc4)nc3-c3ccccc3)C2)cc1 | 83.6% (inactive)
O=C(CCCCC1CCSS1)Nc1ncnc2n[nH]c(-c3ccc(Oc4ccccc4)cc3)c12 (stereo not given) | 101% (inactive)
COc1cc(OC)cc(C2=C3CC[C@@H]4[C@H](CC[C@]5(C)C(=O)CC[C@@H]45)C3=CC3C(O)c4cccnc4N4C(=O)COC234)c1 (stereo not given in full) | 95.5% (inactive)
Cc1cnc(C(=O)NNc2nc3sc4c(c3c(=O)n2C)C(C)CCC4)cn1 (stereo not given) | 2.46% (active)
C=C(CNCCc1ccc(O)cc1)[C@@H]1CC[C@]2(CO)CC[C@]3(C)[C@H](CC[C@@H]4[C@@]5(C)CCC(NCCO)C(C)(C)[C@@H]5CC[C@]43C)[C@@H]12 (stereo not given in full) | 4.67% (active)
COc1ccc(/C=N/C2=C(C#N)C(c3cccc(Cl)c3)c3c(ccc4ccccc34)O2)cc1 (stereo not given) | 62.3% (inactive)
CCc1ccc(Oc2cn[nH]c2-c2ccc(OCCc3ccc(F)cc3)cc2O)cc1 | 90.6% (inactive)
O=C(/C=C/c1cn(-c2ccccc2)nc1-c1ccc([N+](=O)[O-])cc1)c1ccc(Cl)cc1 | 34.2% (inactive)
CO[C@H]1/C=C(/C)CCC[C@H](C)[C@H](O)[C@@H](C)C(=O)C(C)(C)[C@@H](O)CC(=O)O[C@@H]1/C(C)=C/c1csc(C)n1 | 34.6% (inactive)
Clc1ccc(CNc2c3ccccc3nc3ccccc23)cc1 | 50.5% (inactive)
CCCCN[C@H]1CC[C@@]2(C)[C@@H](CC[C@@]3(C)[C@H]2[C@H](O)C[C@H]2/C(=C(\CCC=C(C)C)C(=O)OC)[C@@H](OC(C)=O)C[C@@]23C)[C@@H]1C | 91.4% (inactive)
N#Cc1c(NC(=O)c2ccccc2)sc2c1CCC(=O)C2 | 22.1% (inactive)
O=[N+]([O-])c1ccc(N/N=C(/C(=N/Nc2ccc([N+](=O)[O-])cc2)c2ccccc2)c2ccccc2)cc1 | 82.5% (inactive)
Oc1c(Cl)cc(Cl)c2ccc(Cn3cc(-c4cc(C(F)(F)F)cc(C(F)(F)F)c4)nn3)nc12 | 95.6% (inactive)
COc1cc(-c2cc(-c3ccc(N(C)C)cc3)nc(N3CCC(O)CC3)c2C#N)cc(OC)c1OC | 20.6% (inactive)
Cc1nn(-c2ccccc2)c(Oc2ccccn2)c1-c1nc2ccccc2s1 | 93.4% (inactive)
